This is an account of results in PubChem BioAssay AID686979 (National Center for Advancing Translational Sciences (NCATS), 2013).

Among all 420,000 compounds or so, about 50,000 (12%) were called active. Inconclusive results (about 26%) are left out. The list comes from a sample in which actives are over-represented; it also holds similar structures and randomly drawn compounds. Unmarked numbers belong to inactive results. The call rests on the fitted dose curve; in most records, active means well fitted inhibition curve with a large enough effect; inconclusive means small, poorly fitted or top-dose-only effect; inactive means flat fitted curve, though single readings scatter.
On the % scale 0 is the no-effect control and ±100 the full control effect; potency means the concentration at half of the fitted maximal effect.

This test in a line: qHTS for Inhibitors of human tyrosyl-DNA phosphodiesterase 1 (TDP1): qHTS in cells in presence of CPT. Further: nearly all actives have a fitted effect of over 55% in size. To be noted: chicken DT40 Tdp1-/-;hTDP1 cells + 20 nM CPT, ATP luminescence, 48 h; series mostly up to 46.2 µM; activity change, negative = growth inhibition: at the top concentration. In outline: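 Chicken DT40 Tdp1-/- cells complemented with human TDP1, 400 cells/well, exposed to compounds plus 20 nM camptothecin for at least 48 h at 37 C; viability read as ATP content by CellTiter-Glo luminescence.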
Regarding `COc1ccc(C(=O)O/N=C(\N)c2ccccn2)cc1[N+](=O)[O-]`, the “activity change, negative = growth inhibition” value was -27.8%.

With `CCN(CC)S(=O)(=O)c1ccc(OC(C)C)c(N)c1`, the “activity change, negative = growth inhibition” value is -24.6%. For the compound `COC(=O)CN1C(=O)[C@H]2[C@@H](/C=C/c3ccccc3)N3C(=O)CN(Cc4ccccc4)C(=O)[C@@]3(Cc3ccccc3)[C@H]2C1=O`, the “activity change, negative = growth inhibition” value is -9.59%. The same measure, in the same setting: under `Cc1ccccc1CN1CCNC(=O)C1CC(=O)NCCC1=CCCCC1` (stereo unspecified) stands 13%. Regarding `COc1cccc2c1C(=O)c1c(O)c3c(c(O)c1C2=O)CC(O)(C(C)=NNC(=O)c1ccc(Cl)c(Cl)c1)CC3OC1CC(N)C(O)C(C)O1` (stereo unspecified), the Potency is 0.164 µM (active).

As to `COc1ccc(NC(=O)COC(=O)C2COc3ccccc3O2)cc1` (stereo unspecified), the “activity change, negative = growth inhibition” value was -5.6%. `N#C/C(=C\c1ccccc1)c1n[nH]c(Cn2cncn2)n1`: the “activity change, negative = growth inhibition” value was -9.22%. The same measure, in the same setting: with `Cc1cccc(C)c1NC(=O)NC1=CCCN1C` the figure was 1.34%; with `COc1ccc(OC)c(NC(=O)Cc2cccs2)c1`, -28.1%. For the compound `COc1ccc(S(=O)(=O)NCc2cccn2Cc2cccc(C)c2)cc1`, the “activity change, negative = growth inhibition” value is -18.4%. On the same count and under the same terms, under `O=C1CCc2cc(S(=O)(=O)Nc3ccc(C(F)(F)F)cc3)cc3c2N1CC3` stands -19%; under `CC(C)CN(C(=O)CN1CCN(S(=O)(=O)c2ccccc2)CC1)c1c(N)n(CC(C)C)c(=O)[nH]c1=O`, 3.61%. Regarding `CN(C)c1ccc(/C=C/c2sc3ccccc3[n+]2CCCCBr)cc1`, the Potency was 0.316 µM (active). Consider `O=C(CNS(=O)(=O)c1ccc2ccccc2c1)Nc1ccc(F)c(F)c1F`, for which the “activity change, negative = growth inhibition” value was 3.97%. Same read-out and setting: with `O=C(N/N=C/c1ccc(OCc2ccccc2)cc1)c1ccc(O)cc1` the figure was -0.604%. `COCOCCn1cc(CN2CCS(=O)(=O)N(Cc3ccc(-c4ccc(OC)cc4)cc3)C(CC(C)C)C2=O)nn1` (stereo unspecified): the Potency was 16.4 µM (active). Regarding `O=C(NC1CCCC1)C(c1c(F)cccc1Cl)N(C(=O)c1csnn1)C1CC1` (stereo unspecified), the “activity change, negative = growth inhibition” value was -3.21%.

Consider `Cc1ccc2c(C(=O)CN3CCCC3)c(C)[nH]c2c1`, for which the “activity change, negative = growth inhibition” value was -19.6%.

For `C=CCn1c(=NC(=O)c2cccs2)sc2cc(NC(C)=O)ccc21`, the Potency is 13 µM (active).

Turning to `Cc1cc(Nc2cccc(C(F)(F)F)c2)nc2ccc(NC(=O)c3ccc(=O)[nH]c3)cc12`, the Potency is 16.4 µM (active). In the case of `O=C1Nc2ccccc2NC(c2ccc3c(c2)OCO3)=C1N(Cc1ccc(F)cc1)C(=O)c1ccco1`, the Potency is 16.4 µM (active). Turning to `CC(=O)Nc1cc(-c2ccccc2F)cn2c(-c3cccc(C(F)(F)F)c3)cnc12`, the “activity change, negative = growth inhibition” value was -101%. The same measure, in the same setting: with `CCOC(=O)N1CCN(Cc2nc3cc(NC(C)=O)ccc3n2C)CC1` the figure was -0.461%. For the compound `COc1cccc(CN2CCN(Cc3ccc4cccc(F)c4n3)CC2CCO)c1` (stereo unspecified), the “activity change, negative = growth inhibition” value was -28.5%.

With `Cc1nc2ccccc2nc1CC(O)(c1ccccc1)c1ccccc1`, the “activity change, negative = growth inhibition” value was -15.5%.

As to `Cc1cccc(C(=O)N2CCc3cc(CNC(=O)Cc4ccc(F)cc4)ccc32)c1`, the Potency is 16.4 µM (active). As for `FC(F)(F)c1nnc2c3ccccc3c(Cl)nn12`, the Potency is 5.17 µM (active). `CC1CC(C)CN(CCC(=O)Nc2ccc3c(c2)CCC3)C1` (stereo unspecified): the “activity change, negative = growth inhibition” value is -21.1%. As for `Cc1ccc(NC(=O)CCOc2ccccc2)cc1S(=O)(=O)Nc1ccccc1Cl`, the “activity change, negative = growth inhibition” value is -1.11%. Regarding `Cc1ccc(-n2c(SCC(=O)NCCC3=CCCCC3)nc3n[nH]c(C)c3c2=N)cc1Cl`, the Potency was 11.6 µM (active).

`CC(=O)Nn1cc2c(=O)n(C)c(=O)n(C)c2c1`: the “activity change, negative = growth inhibition” value is 9.83%. The same measure, in the same setting: under `CCc1c(O)nc(SCC(=O)N2CCCCC2)n(-c2ccccc2C)c1=O` stands -14.5%; under `CC(=O)N1CC(=O)N(CC(=O)Nc2ccc(Br)cc2)C1=S`, -13.4%. Same read-out and setting: under `COc1ccccc1CNS(=O)(=O)c1c(C)[nH]c(C)c1C(=O)N1CCCCC1` stands -24.2%. As for `O=C(NCc1cccnc1)c1ccc2nc([C@@H]3O[C@H](CO)[C@H](O)[C@H](O)[C@H]3O)[nH]c2c1`, the “activity change, negative = growth inhibition” value is 17.8%. On the same count and under the same terms, under `CC1(C)C(C=C(Cl)Cl)C1C(=O)NC(O)C(=O)c1ccccc1` (stereo unspecified) stands 2.14%; under `O=c1c2ccccc2ncn1/N=C/c1ccccc1`, -6.74%. With `COc1ccc(NC(=O)CCc2nnc3n(CC(C)C)c(=O)c4ccccc4n23)cc1OC`, the “activity change, negative = growth inhibition” value is -7.25%. Same read-out and setting: with `Nc1nnc(SCC(=O)OCc2ccc(Cl)c(Cl)c2)s1` the figure was -26.2%. Still for that read-out and setting: with `CCOC(=O)CSc1nnc(-c2ccc([N+](=O)[O-])cc2)o1` the figure was 0.129%. Regarding `COC(=O)C1=C(C(=O)OC)[C@@H]2N(Cc3ccccc3)c3ccccc3[C@@]23C[C@@H](C(=O)OC)N(S(=O)(=O)c2ccc(C(F)(F)F)cc2)C3=N1`, the “activity change, negative = growth inhibition” value is -26.2%. Take `CC(Sc1nnc(COc2ccccc2)n1-c1ccccc1)C(=O)O` (stereo unspecified): the “activity change, negative = growth inhibition” value is -7.31%. On the same count and under the same terms, with `O=C1OC(OC(=O)c2ccccc2Br)C(N2CCOCC2)=C1Cl` (stereo unspecified) the figure was -21.2%; with `CC(=O)N1CCC2(CCCN(Cc3ccc(C#N)cc3)C2)CC1`, 5.78%; with `COc1ccc2c(C)cc(SCC(=O)NCC3CCCO3)nc2c1` (stereo unspecified), -26%. As for `NC(N)=N/N=C/c1ccc(OCc2ccc(Cl)cc2Cl)cc1`, the Potency is 25.9 µM (active). Still for that read-out and setting: with `Cc1oc2ccc(O)c(CN3CCOCC3)c2c1C(=O)Nc1cccc(Cl)c1C` the figure was 11.6 µM (active).

Take `Cc1ccc(S(=O)(=O)N2CC[C@H]3[C@@H](C2)C(=O)C[C@@H](c2ccccc2)N3S(=O)(=O)c2ccc(C)cc2)cc1`: the “activity change, negative = growth inhibition” value is -12.4%. Regarding `COc1ccc(Cn2ccn(CC(=O)Nc3cc(C)ccc3C)c(=O)c2=O)cc1`, the “activity change, negative = growth inhibition” value is 15.1%.

Turning to `Cc1cccc([C@@H]2[C@@H]3C(=O)N(Cc4ccccc4)C(=O)[C@@H]3[C@]3(Cc4ccc(Cl)cc4)C(=O)N(c4cccc(Cl)c4)C(=O)N23)c1`, the “activity change, negative = growth inhibition” value is 9.53%. In the case of `COC(=O)C1=C(C)NC(=S)NC1c1ccc(OCC(=O)N2CC(C)OC(C)C2)c(OC)c1` (stereo unspecified), the “activity change, negative = growth inhibition” value is -17.4%.
